PNC assembly inh – blocks assembly of the perinucleolar compartment; PC3M PTB-GFP, PNC prevalence imaging, 16 h; active compounds read low; activity change (PNC), negative = inhibition, % at 10 µM; 140,000 compounds, 3.1% hits; AID 2417;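 active = readout at or below -70, meaning at least 70% loss of cells showing the perinucleolar compartment, a nuclear body marking cancer cells; inconclusive = readout between -30 and a set limit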
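Compounds are pinned in duplicate onto adhered PC3M cells stably expressing GFP-tagged PTB and incubated 16 h at 37 C. Cells are then fixed, nuclei stained with Hoechst, and PNC-positive cells counted.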
12-hLO inh – blocks human 12-lipoxygenase activity; P18054; purified 12-hLO, xylenol orange hydroperoxide absorbance; Potency, µM (series often up to 57.1 µM), most hits filed as inhibitors; 150,000 compounds, 0.12% hits; AID 1452; note: nearly all actives have a fitted effect of over 55% in size
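Hydroperoxide formation by human 12-lipoxygenase from 40 uM arachidonic acid was followed colorimetrically via ferric-xylenol orange complex, using the 573/405 nm absorbance ratio. Enzyme concentration was 150 nM, with 30 min reaction at room temperature.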
15-hLO-2 inh – blocks human 15-lipoxygenase 2 activity. O15296. purified 15hLO-2, xylenol orange hydroperoxide absorbance. Potency, µM (series often up to 57.1 µM), usual class: inhibitors. 110,000 compounds, 0.56% hits; note: nearly all actives have a fitted effect of over 60% in size
Target sequence (O15296 whole entry, looked up): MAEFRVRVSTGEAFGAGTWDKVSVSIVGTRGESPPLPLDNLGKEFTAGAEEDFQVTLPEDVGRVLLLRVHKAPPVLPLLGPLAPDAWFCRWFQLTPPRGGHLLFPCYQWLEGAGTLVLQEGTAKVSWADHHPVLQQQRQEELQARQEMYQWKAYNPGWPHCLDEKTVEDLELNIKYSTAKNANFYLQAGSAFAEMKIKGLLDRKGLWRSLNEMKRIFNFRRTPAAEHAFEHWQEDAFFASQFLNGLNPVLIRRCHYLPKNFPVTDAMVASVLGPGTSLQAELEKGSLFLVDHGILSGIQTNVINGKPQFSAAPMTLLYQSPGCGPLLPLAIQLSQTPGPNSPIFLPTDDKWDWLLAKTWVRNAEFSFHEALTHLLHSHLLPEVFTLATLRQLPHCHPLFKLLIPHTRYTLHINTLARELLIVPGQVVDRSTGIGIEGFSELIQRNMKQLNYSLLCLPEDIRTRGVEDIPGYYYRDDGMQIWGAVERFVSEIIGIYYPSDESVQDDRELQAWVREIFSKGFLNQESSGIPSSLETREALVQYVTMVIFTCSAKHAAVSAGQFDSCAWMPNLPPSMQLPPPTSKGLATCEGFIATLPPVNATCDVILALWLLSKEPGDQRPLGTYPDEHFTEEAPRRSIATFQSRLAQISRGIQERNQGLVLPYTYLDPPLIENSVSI
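Screening format was qHTS against 50 nM purified 15hLO-2 in Hepes pH 7.5 with detergent. Activity follows hydroperoxide formation from 45 uM arachidonic acid, measured as 573:405 nm absorbance ratio of the ferric-xylenol orange complex.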
A number is an active result; - = inactive; ? = inconclusive; . = no result given; [ ] = dose if it differs, or a comment. Shown are actives, neighbours in structure and some others; about 3.2% of the full set was active somewhere. Unless noted, calls come from the whole dose curve; as a rule, active = well fitted curve in the direction sought with a large enough effect; inconclusive = small, poorly fitted or top-dose-only effect, or another doubt; inactive = no such curve, though single readings can be large; an effect the other way counts as inactive or inconclusive.

SMILES | PNC assembly inh | 12-hLO inh | 15-hLO-2 inh
CCCCN(CC)S(=O)(=O)c1ccc(C(=O)N=c2sc3cc(NC(C)=O)ccc3n2C)cc1 | - | - | .
CCn1c(C)nc2cc(C(=O)N=Nc3c(O)[nH]c4ccccc34)ccc21 | -93 | - | .
COc1ccc(Br)cc1C1CC(=O)N2CN(Cc3ccccc3)CSC2=C1C#N (stereo unspecified) | - | - | ?
Cc1cnc(CNc2ccnc(-c3ccccc3C)n2)cn1 | . | . | -
NC(=O)c1ncn([C@@H]2O[C@@H](CO)[C@@H](O)[C@H]2O)c1O | . | - | -
CN(C)CCCCCNCCCNC(=O)/C=N\O | ? | - | -
COc1ccc(-c2nnc(SCC(=O)N3CCc4ccccc4C3)o2)cc1 | - | - | -
O=C(O)c1cccc(NC(=O)c2ccc3c(c2)C(=O)N(CC2CCCO2)C3=O)c1 (stereo unspecified) | ? | - | -
Cc1nc2nc3c(c(=O)n2[nH]1)CCC3 | ? | - | -
COc1cccc(-c2nnc3sc(-c4cccs4)nn23)c1 | ? | - | -
NCCc1nnc(SCc2ccccc2F)o1 | - | - | -
CCN1C(=O)c2cccc3c(NC(=O)c4ccc(OC)c(OC)c4)ccc1c23 | ? | - | -
O=C(OCC1OC2C(Oc3nc(=O)ccn32)C1O)c1ccccc1 (stereo unspecified) | ? | - | -
Nc1ccccc1[N+](=O)[O-] | . | - | -
CN(C)CCNC(=O)/C=N/O | -89 | - | .
CN(C)c1ncc2nc(CCc3ccccc3)c(=O)n(-c3ccccc3)c2n1 | . | - | -
CCCCNC(=O)c1cc2c(=O)n3cccc(C)c3nc2n(CCN2CCOCC2)c1=N | - | - | -
CC(C)(C)NC(=O)CCC1COc2ccccc2O1 (stereo unspecified) | - | - | -
OC(c1cccs1)(c1cccs1)C1C[N+]2(CF)CCC1CC2 (stereo unspecified) | -98.2 | - | -[11.4 µM]
CCNc1ncc2nc(-c3cn(C)c4ccccc34)c(=O)n(C)c2n1 | . | . | -
O=C(O)CCCCCN1C(=O)/C(=C\c2ccncc2)SC1=S | -90 | - | .
COC(=O)c1cc(NC(=O)Cn2c(=O)cnc3ccccc32)cc(C(=O)OC)c1 | ? | - | -
O=C(NC(=Nc1nc2ccccc2o1)NC(=O)c1ccccc1)c1ccccc1 | ? | - | .
Cc1c(NC(=O)COC(=O)c2cc(-c3ccc(-c4ccccc4)cc3)nc3ccccc23)c(=O)n(-c2ccccc2)n1C | -113.0 | - | .
C=C1c2cccc(C(F)(F)F)c2O[C@H](C(=O)OCC)C1OC (mixture of isomers) | . | -[0.00818 µM] | -[0.0915 µM]
SMILES | PNC assembly inh | 12-hLO inh | 15-hLO-2 inh
COc1ccc(/C=N/Nc2ccccc2)cc1Cn1nc(C)c([N+](=O)[O-])c1C | -97.9 | - | -
CCOc1ccccc1NC(=O)c1cccc(NC(=O)c2ccco2)c1 | -86 | - | -[2.29 µM]
Cc1onc(-c2ccccc2Cl)c1C(=O)Nc1ccc(-c2cn3cccnc3n2)cc1 | -91 | - | -
Cc1ccc(N2C(=O)C3C4C=CC(CNC(=S)Nc5ccc(F)cc5)(O4)C3C2=O)cc1 (stereo unspecified) | -80 | - | .
Cc1cccc(Nc2cc(Cl)nc(SCC(=O)O)n2)c1C | . | - | -
COc1ccc(OC)c(C2C=C(C34CC5CC(CC(C5)C3)C4)NC(=S)N2)c1 (stereo unspecified) | ? | 7.08µM | .
O=C1/C(=C\c2cccnc2)Sc2ccccc21 | - | - | .
CCOc1ccccc1C(=O)NC(C)c1ccc2c(c1)OCO2 (stereo unspecified) | -102.7 | - | -
CCCCC[C@H](O)/C=C/C=C\C=C\[C@@H](O)C/C=C\CCCC(=O)O | . | - | .
COc1cc2c(C(=O)NCc3ccc(C)o3)cn(CC(C)C)c(=O)c2cc1OC | -108 | - | -
N#C/C(=C/c1ccc(N2CCOCC2)o1)c1ccc(Br)cc1 | - | ? | 10µM
COc1ccc(-c2cc(C(=O)N3CCOCC3)no2)cc1OC | - | - | -
COc1cccc(NS(=O)(=O)c2cc(C)sc2C)c1 | -100 | - | .
Cc1ccc(-n2c(Cc3cccn3C)nnc2SCC(=O)Nc2nnc(C)s2)cc1 | - | - | -
Cc1ccc(S(=O)(=O)NNC(=O)c2sccc2-n2cccc2)cc1 | ? | - | .
O=C(c1ccccc1)c1c[nH]cc1-c1ccccc1 | -100.0 | - | .
COc1ccc(N2CCN(C(=O)CN(c3ccccc3)S(C)(=O)=O)CC2)cc1 | ? | - | -
Cc1nc2ccccc2c(=O)n1NC(=O)Nc1ccccc1 | - | - | -
Cc1[nH]c(C(=O)N/N=C/c2ccc(C(=O)O)cc2)c(C)c1C(=O)N/N=C/c1ccc(C(=O)O)cc1 | ? | - | .
CCOC(=O)C1=C(N)OC2=C(C(=O)CC(C)(C)C2)C1c1cccnc1 (stereo unspecified) | ? | - | -
COc1ccccc1-n1c(SCC(=O)N2CCCC2)nc2cccnc21 | -110 | - | -
COc1cc(CN2CCN(c3cccc(Cl)c3)CC2)cc(OC)c1OC | ? | - | .
COc1cc(C2=NOC(C(=O)NCc3ccc(F)cc3)C2)cc(OC)c1OC (stereo unspecified) | -121 | - | -
COc1cc2c(cc1OC)C(c1ccc(N(C)C)cc1)CC(=O)N2 (stereo unspecified) | - | - | -
O=C(c1ccco1)N1CCN(C(=O)c2ccccc2Oc2ccccc2)CC1 | -111.6 | - | .
SMILES | PNC assembly inh | 12-hLO inh | 15-hLO-2 inh
CCOc1ccccc1C(=O)Nc1ccccc1C(N)=O | - | - | -
Nc1ncnc(NCc2ccccc2)c1[N+](=O)[O-] | - | - | .
COc1cc(N2CCCC2)c(OC)cc1/C=C(/C#N)c1cccc(F)c1 | -89 | - | ?
COc1ccccc1Oc1coc2c(CN(C)C)c(O)ccc2c1=O | - | - | -
O=C(O)/C=C\[C@H](O)c1ccc(Cl)cc1 | . | - | -
CCCn1c(SCC(=O)N2c3ccccc3CC2C)nnc1-c1ccco1 (stereo unspecified) | -100 | - | .
COc1ccc(C(=O)Nc2ccc(N3CCN(C(=O)C(C)C)CC3)cc2)cc1[N+](=O)[O-] | ? | - | .
O=c1c2ccccc2nc(SCc2nc3ccccc3s2)n1CCCO | ? | - | .
CCCCN1CCCC[C@H]1C(=O)Nc1c(C)cccc1C | . | -[0.00818 µM] | -[0.0915 µM]
CCOc1cc(N2CCOCC2)c(OCC)cc1NC(=O)Cc1cccc(OC)c1 | - | - | -
COc1cc(/C=c2\s/c(=C(/C#N)C(=O)N3CCCC3)n(-c3ccccc3)c2=O)ccc1O | ? | - | -
O=C(O)CCC(=O)N1N=C(c2c(-c3ccccc3)c3cc(Cl)ccc3[nH]c2=O)CC1c1ccco1 (stereo unspecified) | - | - | .
Cc1ccc(-c2nn(CC(=O)NCc3ccco3)c(=O)c3ccccc23)cc1 | -110.7 | - | -
CNC(=O)[C@@]1(C)C=C[C@@H](Cc2ccccc2)N1C(C)=O | . | - | -

High-throughput results: PubChem, National Center for Advancing Translational Sciences (NCATS)
